Laboratory results taken from PubChem BioAssay (NCATS).
Activity calls are given as the source filed them. Where a call stands in place of a potency, no number is given. Calls follow the shape of the dose curve; as a rule, active = well fitted curve in the direction sought with a large enough effect; inconclusive = small, poorly fitted or top-dose-only effect, or another doubt; inactive = no such curve, though single readings can be large or run the other way.

assay: qHTS for ATAD5 Agonist screened against the NCATS CANVASS Library (AID 1347367); conditions: HEK293T ATAD5-luciferase reporter, luminescence, 16 h; series mostly up to 46.1 µM;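 also: luciferase reporter driven by ATAD5 which rises upon DNA damage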
Summary of the method: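 Step one plated reporter cells and let them acclimate 5hr. Step two pinned compounds with MMS as positive and 0.46% DMSO as negative control. After 16hr incubation, fluorescence viability then luminescence were read.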

Row | Structure (SMILES) | Potency
1 | O[C@H]1c2ccccc2-c2c3c(cc4c2[C@@H]1NCC4)OCO3 | inactive
2 | CC(C)=CC[C@H]1C[C@@]2(CC=C(C)C)C(=O)[C@](CC=C(C)C)(C(=O)C(C(=O)c3ccccc3)=C2O)C1(C)C | inactive
3 | C[C@]12CC[C@]3(C1)[C@H](CC2=O)C[C@@H](OC(=O)c1ccccc1)[C@H]1[C@](C)(C(=O)O)CCC[C@@]13C | inactive
4 | CC(=O)O[C@H]1c2ccccc2-c2c3c(cc4c2[C@@H]1N(C(C)=O)CC4)OCO3 | inactive
5 | C=C[C@](Cl)(CBr)CCC=C(C)C | inactive
6 | C=C1CC[C@@H](Br)C(C)(C)[C@]12CC=C(C)C(=O)C2 | inactive
7 | COc1cc2c(cc1OC)[C@@H](c1ccc3c(c1)OCO3)C(C)C(C)C2=O (some centres not stated) | inactive
8 | CC(C)[C@]12CC[C@@]3(C)[C@H](C)CC[C@H](O)[C@@]3(CC1)c1cc3c(cc12)[nH]c1ccccc13 | inactive
9 | C/C=C1/CN2C3CC1C1C=CC(=O)N4c5ccccc5[C@@]3(C[C@@H]2C2=C[C@H]3C5CC6N(CC[C@@]67c6ccccc6N(C2=O)[C@@H]37)C/C5=C/C)[C@H]14 (some centres not stated) | inactive
10 | CC(C)=CCC[C@]12c3cc4c(cc3CC[C@@]1(C)[C@H](C)CC[C@@H]2O)[nH]c1ccccc14 | inactive
11 | Oc1ccc(C2Oc3cc(O)c4c(c3[C@@H]2c2cc(O)cc(O)c2)[C@H]2C(c3ccc(O)cc3)c3c(O)cc5c(c3[C@H]2C4c2ccc(O)cc2)[C@H](c2cc(O)cc(O)c2)C(c2ccc(O)cc2)O5)cc1 (some centres not stated) | inactive
12 | COc1cc(O)c(C(=O)[C@@H]2[C@H](CC=C(C)C)C(C)=CC[C@H]2c2ccccc2)c(O)c1 | inactive
